This note sets out measurements from the supplement of paper PMC12819154, “High-throughput peptide-centric local stability assay extends protein–ligand identification to membrane proteins, tissues and bacteria” (Nature Structural & Molecular Biology, 2025).
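Also: lysate desalted by size exclusion to strip endogenous ATP, peptide intensities built from DIA-NN precursor signals, and peptides missing any value discarded before comparison.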

Sequence of UniProt P39285 (P39285 whole entry): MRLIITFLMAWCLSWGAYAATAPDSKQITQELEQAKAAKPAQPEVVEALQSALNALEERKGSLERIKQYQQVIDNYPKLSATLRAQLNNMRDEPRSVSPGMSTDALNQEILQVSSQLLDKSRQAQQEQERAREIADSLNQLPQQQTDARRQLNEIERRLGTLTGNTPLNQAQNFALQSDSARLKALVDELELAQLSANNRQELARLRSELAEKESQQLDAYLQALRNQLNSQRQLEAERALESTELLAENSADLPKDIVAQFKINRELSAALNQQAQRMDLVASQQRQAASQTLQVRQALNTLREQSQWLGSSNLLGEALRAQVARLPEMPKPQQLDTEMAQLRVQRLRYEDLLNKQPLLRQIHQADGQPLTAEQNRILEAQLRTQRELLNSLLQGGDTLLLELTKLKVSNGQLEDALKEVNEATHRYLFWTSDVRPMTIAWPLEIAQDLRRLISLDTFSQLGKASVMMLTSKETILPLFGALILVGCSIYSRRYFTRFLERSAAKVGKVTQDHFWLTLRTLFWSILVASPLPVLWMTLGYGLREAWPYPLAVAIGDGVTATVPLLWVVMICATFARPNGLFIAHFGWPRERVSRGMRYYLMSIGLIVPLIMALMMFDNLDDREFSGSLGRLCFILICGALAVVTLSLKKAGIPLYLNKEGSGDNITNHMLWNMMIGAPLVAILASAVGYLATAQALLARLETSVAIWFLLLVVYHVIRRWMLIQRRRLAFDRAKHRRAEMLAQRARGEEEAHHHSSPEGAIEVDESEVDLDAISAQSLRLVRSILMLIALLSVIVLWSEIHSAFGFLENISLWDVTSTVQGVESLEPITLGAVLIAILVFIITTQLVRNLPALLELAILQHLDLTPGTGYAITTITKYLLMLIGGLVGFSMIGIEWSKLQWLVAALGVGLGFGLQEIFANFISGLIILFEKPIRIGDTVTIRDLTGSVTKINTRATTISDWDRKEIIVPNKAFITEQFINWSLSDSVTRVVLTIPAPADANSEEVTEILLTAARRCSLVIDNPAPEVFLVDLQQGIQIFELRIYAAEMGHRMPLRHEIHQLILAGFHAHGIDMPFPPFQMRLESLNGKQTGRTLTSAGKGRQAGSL
Sequence of UniProt P77804 (P77804 whole entry): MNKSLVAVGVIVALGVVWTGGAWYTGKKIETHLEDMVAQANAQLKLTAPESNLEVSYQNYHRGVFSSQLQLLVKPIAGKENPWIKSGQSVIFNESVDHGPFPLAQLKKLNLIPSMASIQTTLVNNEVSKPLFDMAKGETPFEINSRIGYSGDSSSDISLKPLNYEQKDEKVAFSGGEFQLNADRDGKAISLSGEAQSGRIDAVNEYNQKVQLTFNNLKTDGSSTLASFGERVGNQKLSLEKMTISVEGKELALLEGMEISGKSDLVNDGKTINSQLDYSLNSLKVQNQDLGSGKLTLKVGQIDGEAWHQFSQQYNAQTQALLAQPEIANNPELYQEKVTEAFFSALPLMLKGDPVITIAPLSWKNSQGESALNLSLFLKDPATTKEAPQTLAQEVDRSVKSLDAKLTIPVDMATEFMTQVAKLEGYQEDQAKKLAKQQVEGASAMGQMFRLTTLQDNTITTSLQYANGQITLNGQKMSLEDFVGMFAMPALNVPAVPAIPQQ
Sequence of UniProt P21513 (P21513 whole entry): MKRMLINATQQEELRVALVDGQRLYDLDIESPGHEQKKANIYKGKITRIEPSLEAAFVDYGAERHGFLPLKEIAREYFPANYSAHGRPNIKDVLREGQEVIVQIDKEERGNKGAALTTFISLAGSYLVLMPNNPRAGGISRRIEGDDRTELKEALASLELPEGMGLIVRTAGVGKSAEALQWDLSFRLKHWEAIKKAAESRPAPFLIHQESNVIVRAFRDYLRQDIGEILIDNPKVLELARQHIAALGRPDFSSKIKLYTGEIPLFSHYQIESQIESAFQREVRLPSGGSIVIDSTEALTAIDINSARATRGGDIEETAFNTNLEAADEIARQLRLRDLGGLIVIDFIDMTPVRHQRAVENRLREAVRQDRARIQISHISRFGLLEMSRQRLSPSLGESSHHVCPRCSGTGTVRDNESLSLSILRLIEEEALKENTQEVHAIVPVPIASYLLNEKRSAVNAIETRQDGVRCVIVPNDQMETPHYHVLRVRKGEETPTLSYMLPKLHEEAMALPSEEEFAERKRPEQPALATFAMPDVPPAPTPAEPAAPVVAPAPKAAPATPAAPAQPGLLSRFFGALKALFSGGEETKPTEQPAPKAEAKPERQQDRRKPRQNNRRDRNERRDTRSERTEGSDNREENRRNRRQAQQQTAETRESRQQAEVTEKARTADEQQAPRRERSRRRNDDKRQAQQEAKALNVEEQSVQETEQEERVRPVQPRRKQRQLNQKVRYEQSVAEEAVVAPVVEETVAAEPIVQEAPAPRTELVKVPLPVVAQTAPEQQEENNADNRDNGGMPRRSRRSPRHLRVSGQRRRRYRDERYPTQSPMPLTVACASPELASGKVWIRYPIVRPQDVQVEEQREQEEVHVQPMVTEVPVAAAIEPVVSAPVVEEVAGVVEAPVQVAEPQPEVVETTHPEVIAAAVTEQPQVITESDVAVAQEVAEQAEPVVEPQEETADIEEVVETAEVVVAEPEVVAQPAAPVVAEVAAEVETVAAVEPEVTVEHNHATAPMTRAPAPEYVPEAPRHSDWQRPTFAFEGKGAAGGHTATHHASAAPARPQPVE
Sequence of UniProt P39353 (P39353 whole entry): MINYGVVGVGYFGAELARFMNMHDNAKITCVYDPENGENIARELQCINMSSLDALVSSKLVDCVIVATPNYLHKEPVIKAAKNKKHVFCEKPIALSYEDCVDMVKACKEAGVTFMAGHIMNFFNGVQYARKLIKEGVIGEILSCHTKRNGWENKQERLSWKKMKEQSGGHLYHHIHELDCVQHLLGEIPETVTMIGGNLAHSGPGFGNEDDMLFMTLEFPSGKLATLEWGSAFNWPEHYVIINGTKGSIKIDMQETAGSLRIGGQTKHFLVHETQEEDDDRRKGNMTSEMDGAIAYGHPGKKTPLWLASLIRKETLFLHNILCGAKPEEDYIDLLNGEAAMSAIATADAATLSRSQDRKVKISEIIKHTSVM
Sequence of UniProt P06612 (P06612 whole entry): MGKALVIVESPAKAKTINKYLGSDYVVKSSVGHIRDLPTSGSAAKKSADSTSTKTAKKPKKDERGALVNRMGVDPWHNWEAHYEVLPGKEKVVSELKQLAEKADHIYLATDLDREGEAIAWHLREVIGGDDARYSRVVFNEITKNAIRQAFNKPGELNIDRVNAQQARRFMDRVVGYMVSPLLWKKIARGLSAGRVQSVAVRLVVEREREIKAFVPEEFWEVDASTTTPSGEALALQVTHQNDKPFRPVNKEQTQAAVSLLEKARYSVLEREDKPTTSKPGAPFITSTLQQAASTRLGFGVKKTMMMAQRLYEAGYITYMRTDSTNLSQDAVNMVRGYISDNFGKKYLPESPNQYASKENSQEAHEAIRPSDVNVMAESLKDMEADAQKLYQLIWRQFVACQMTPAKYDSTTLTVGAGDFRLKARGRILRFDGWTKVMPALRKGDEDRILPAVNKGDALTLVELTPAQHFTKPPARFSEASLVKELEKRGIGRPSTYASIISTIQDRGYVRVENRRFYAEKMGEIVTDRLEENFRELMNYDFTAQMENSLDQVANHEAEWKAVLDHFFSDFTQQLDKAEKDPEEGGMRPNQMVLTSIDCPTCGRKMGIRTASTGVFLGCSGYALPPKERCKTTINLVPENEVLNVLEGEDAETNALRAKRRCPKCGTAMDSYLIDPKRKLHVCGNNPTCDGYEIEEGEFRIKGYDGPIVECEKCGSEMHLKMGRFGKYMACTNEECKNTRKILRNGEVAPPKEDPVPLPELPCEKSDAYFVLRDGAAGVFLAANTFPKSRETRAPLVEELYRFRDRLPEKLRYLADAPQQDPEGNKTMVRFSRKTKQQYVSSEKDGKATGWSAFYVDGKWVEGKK
Sequence of UniProt P39160 (P39160 whole entry): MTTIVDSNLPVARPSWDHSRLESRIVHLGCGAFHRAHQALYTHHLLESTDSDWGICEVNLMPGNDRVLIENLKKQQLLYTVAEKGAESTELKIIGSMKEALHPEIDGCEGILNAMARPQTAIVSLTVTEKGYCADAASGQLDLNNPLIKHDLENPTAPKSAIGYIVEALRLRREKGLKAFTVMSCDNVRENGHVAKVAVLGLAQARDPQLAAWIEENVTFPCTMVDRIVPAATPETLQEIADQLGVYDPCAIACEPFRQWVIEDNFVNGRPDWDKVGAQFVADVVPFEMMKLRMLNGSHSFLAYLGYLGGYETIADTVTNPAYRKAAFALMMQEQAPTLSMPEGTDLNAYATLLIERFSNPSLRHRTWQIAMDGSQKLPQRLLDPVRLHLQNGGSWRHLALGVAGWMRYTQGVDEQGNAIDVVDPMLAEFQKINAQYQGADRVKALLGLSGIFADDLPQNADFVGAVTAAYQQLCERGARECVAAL
Sequence of UniProt P06987 (P06987 whole entry): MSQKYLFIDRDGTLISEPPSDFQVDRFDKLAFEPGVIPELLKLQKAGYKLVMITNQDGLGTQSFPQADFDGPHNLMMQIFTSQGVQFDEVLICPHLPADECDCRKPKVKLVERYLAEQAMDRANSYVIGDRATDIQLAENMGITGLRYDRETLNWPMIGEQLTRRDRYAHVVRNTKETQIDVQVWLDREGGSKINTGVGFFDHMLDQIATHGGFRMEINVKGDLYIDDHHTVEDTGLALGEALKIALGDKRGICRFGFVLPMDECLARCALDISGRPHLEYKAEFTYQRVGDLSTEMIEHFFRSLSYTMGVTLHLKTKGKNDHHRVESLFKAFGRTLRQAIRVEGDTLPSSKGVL
Sequence of UniProt P30864 (P30864 whole entry): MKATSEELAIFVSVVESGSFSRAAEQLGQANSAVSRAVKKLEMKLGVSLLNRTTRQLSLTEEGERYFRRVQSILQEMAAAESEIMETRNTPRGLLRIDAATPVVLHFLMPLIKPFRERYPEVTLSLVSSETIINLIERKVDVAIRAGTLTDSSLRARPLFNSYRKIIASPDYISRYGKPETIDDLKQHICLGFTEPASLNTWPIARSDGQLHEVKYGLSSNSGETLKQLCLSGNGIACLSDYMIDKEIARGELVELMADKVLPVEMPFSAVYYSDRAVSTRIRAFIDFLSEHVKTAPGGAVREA

Compound in the assay: Nc1ncnc2c1ncn2[C@@H]1O[C@H](COP(=O)(O)OP(=O)(O)OP(=O)(O)O)[C@@H](O)[C@H]1O [adenosine 5'-triphosphate]
The assay is described as follows: log2 fold change of tryptic peptide abundance, ligand vs vehicle (limited proteolysis) (log2 ratio); higher = more trypsin-susceptible (destabilized). The note with it: ligand concentration: 5 mM; sample: E. coli desalted lysate; replicate design: treated before aliquoting. How it is done:
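HT-PELSA: desalted E. coli K-12 BW25113 lysate (with 12 mM MgCl2) incubated with 5 mM ATP (pH 7) or water for 30 min at 25 C, then a 4 min trypsin pulse at 22 C. Peptides were quantified by DIA-MS (4 replicates). Value is the peptide log2 fold change (treated/control); negative = stabilized. Scale: negative = ligand-stabilized region.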
Turning to “UniProt P0CF91 (peptide sequence: SLLHLDALR, peptide start residue: 320)”, the log2 fold change is 0.694.

As for “UniProt P24240 (peptide sequence: YGFVFVDRDDAGNGTLTR, peptide start residue: 436)”, the log2 fold change is -0.866.

Consider “UniProt P21865 (peptide sequence: AIEHFFR, peptide start residue: 205)”, for which the log2 fold change came out at 0.436.

As to “UniProt P27828 (peptide sequence: DTTERPEAVTAGTVR, peptide start residue: 309)”, the log2 fold change is -0.6.

Regarding “UniProt P0ADP0 (peptide sequence: EALTFVQNYHPALR, peptide start residue: 34)”, the log2 fold change was found to be 0.493.

For “UniProt P08201 (peptide sequence: LIVSEDNK, peptide start residue: 359)”, the log2 fold change stood at 1.35.

As to “UniProt P04949 (peptide sequence: NQSALSSSIER, peptide start residue: 21)”, the log2 fold change is 0.651.

As for “UniProt P39410 (peptide sequence: HIAQEMPEKIR, peptide start residue: 422)”, the log2 fold change was -1.96.

For “UniProt P39160 (peptide sequence: TWQIAMDGSQKLPQR, peptide start residue: 366)”, the log2 fold change was -0.725.

For the target “UniProt P39353 (peptide sequence: EGVIGEILSCHTKR, peptide start residue: 135)”, the log2 fold change was -0.665.

With “UniProt P52108 (peptide sequence: KKLLDNAAEPYR, peptide start residue: 211)”, the log2 fold change was 0.266.

For “UniProt P36928 (peptide sequence: EAVSEWLYR, peptide start residue: 44)”, the log2 fold change was 0.728.

Consider “UniProt P06987 (peptide sequence: VGDLSTEMIEHFFR, peptide start residue: 290)”, for which the log2 fold change was -1.32.

Consider “UniProt P21513 (peptide sequence: DNESLSLSILR, peptide start residue: 415)”, for which the log2 fold change was found to be 0.633.

“UniProt P29018 (peptide sequence: HLSWVGQNPQLPAATLR, peptide start residue: 424)”: the log2 fold change is -0.418.

In the case of “UniProt P39285 (peptide sequence: IYAAEMGHR, peptide start residue: 1044)”, the log2 fold change was determined as 0.638.

As for “UniProt P77608 (peptide sequence: AAEQGEAIAPLR, peptide start residue: 16)”, the log2 fold change came to 0.736.

As to “UniProt P76543 (peptide sequence: NSQLGWCR, peptide start residue: 147)”, the log2 fold change was -0.802.

In the case of “UniProt P30864 (peptide sequence: KIIASPDYISR, peptide start residue: 165)”, the log2 fold change came to 1.32.

For “UniProt P27550 (peptide sequence: IAEAAVVGIPHNIK, peptide start residue: 542)”, the log2 fold change is -2.61.

As for “UniProt P37773 (peptide sequence: IIAVLEPRSNTMK, peptide start residue: 354)”, the log2 fold change was 1.55.

Take “UniProt P37626 (peptide sequence: TVETSDER, peptide start residue: 297)”: the log2 fold change was determined as 0.336.

With “UniProt P30178 (peptide sequence: QMGSEEQEAK, peptide start residue: 22)”, the log2 fold change was -1.15.

Regarding “UniProt P11446 (peptide sequence: GAAAQAVQCANIR, peptide start residue: 312)”, the log2 fold change was -0.854.

Consider “UniProt P0ADA3 (peptide sequence: IATMGSTGTSSTR, peptide start residue: 346)”, for which the log2 fold change was found to be 0.385.

“UniProt P45568 (peptide sequence: ESLVTCGR, peptide start residue: 126)”: the log2 fold change came out at 0.779.

With “UniProt P37194 (peptide sequence: GNNQPDIQK, peptide start residue: 28)”, the log2 fold change was 0.489.

With “UniProt P36771 (peptide sequence: AGLGVTARPVEMMSPDLR, peptide start residue: 231)”, the log2 fold change stood at 0.543.

On to “UniProt P06612 (peptide sequence: ADHIYLATDLDREGEAIAWHLR, peptide start residue: 103)”, for which the log2 fold change was -1.02.

On to “UniProt P76196 (peptide sequence: VVEQLLAMR, peptide start residue: 47)”, for which the log2 fold change is -0.864.

Take “UniProt P36929 (peptide sequence: VYDNLKR, peptide start residue: 286)”: the log2 fold change is -1.2.

On to “UniProt P0AEH3 (peptide sequence: VGQQLMSK, peptide start residue: 91)”, for which the log2 fold change came to 0.523.

Consider “UniProt P37182 (peptide sequence: ESGVEAIPR, peptide start residue: 151)”, for which the log2 fold change was found to be 0.522.

As for “UniProt P22939 (peptide sequence: GLPTCHVK, peptide start residue: 97)”, the log2 fold change was 0.252.

For “UniProt P77783 (peptide sequence: MNHPDRLK, peptide start residue: 109)”, the log2 fold change was -0.483.

For the target “UniProt P77293 (peptide sequence: GILSWVGGK, peptide start residue: 179)”, the log2 fold change is -0.543.

As to “UniProt P24188 (peptide sequence: NHYEYEVGHFENALEIPADTFR, peptide start residue: 157)”, the log2 fold change is 0.32.

Regarding “UniProt P0AC00 (peptide sequence: RYYGGLVEY, peptide start residue: 332)”, the log2 fold change was -0.478.

With “UniProt P77804 (peptide sequence: LEGYQEDQAKK, peptide start residue: 423)”, the log2 fold change is 0.387.

Consider “UniProt P45523 (peptide sequence: GTLIDGKEFDNSYTR, peptide start residue: 173)”, for which the log2 fold change is 0.527.
